From PubChem BioAssay (NCATS) come the findings set out here.

Common to all, as to assay: qHTS profiling for inhibitors of Plasmodium falciparum proliferation (AID 504749); also: nearly all actives have a fitted effect of over 60% in size
Holding throughout (settings): P. falciparum in erythrocytes, SYBR Green DNA, 72 h; series mostly up to 28.7 µM
(Quantitative high-throughput screening tests each substance at several concentrations.)

The subject of assay [1] is CP329. The procedure, abridged: (§1)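 P. falciparum-infected erythrocytes (0.3% parasitemia, 2.5% hematocrit) incubated with compound 72 h at 37 C, 5% CO2. Parasite DNA detected by SYBR Green after lysis, overnight at room temperature; normalised to 0.29 uM artemisinin and DMSO.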
For assay [2], the system named is CP335. The procedure, abridged:
as §1

The test system of assay [3] is DFO2036. The procedure, abridged: as §1
Assay [4] deals with DIV14. The procedure, abridged: as §1
Assay [5] deals with DIV17. The essentials:
as §1

Assay [6] has as its system DIV30. The essentials: as §1
In assay [7] the test system is Dd2. The procedure, abridged:
as §1

Assay [8] has as its system ECU. The procedure, abridged: as §1
Assay [9] deals with FAB9. The essentials:
as §1

The subject of assay [10] is GB4. The procedure, abridged:
as §1

Molecules are shown by their SMILES. Records with an inconclusive call do not appear. Active and inactive are the calls of the source. Calls follow the shape of the dose curve; as a rule, active = well fitted inhibition curve with a large enough effect; inconclusive = small, poorly fitted or top-dose-only effect; inactive = flat fitted curve, though single readings scatter.
Potency is read from the fitted curve at half-maximal effect.

Consider `CC(NNC(=O)c1ccccc1)c1ccccc1` (stereo not given), for which the Potency result in [1], in [2], in [3], in assay [4], in [5] and in assay [6] was “inactive” in each case. For the same compound, the Potency result in assay [7], in assay [8], in assay [9] and in [10] was “inactive” in each case.
Turning to `Cc1c(C)c2c(c(C)c1O)CC[C@@](C)(CCC[C@@H](C)CCC[C@@H](C)CCCC(C)C)O2`, the Potency result in assay [1], in assay [2], in assay [3], in assay [4], in assay [5] and in assay [6] was “inactive” in each case. Besides, the Potency result in assay [7], in assay [8], in assay [9] and in assay [10] was “inactive” each time.
On to `COC(=O)C1=C(C#N)NC(C)=C(C(=O)OC(C)C)C1c1cccc([N+](=O)[O-])c1` (stereo not given), for which the Potency is 15100 nM (active) in assay [1]; 8490 nM (active) in assay [2]; 12600 nM (active) in [3]; 7570 nM (active) in assay [4]; 13500 nM (active) in [5]; 10700 nM (active) in [6]. Besides, the Potency in assay [7] was 12600 nM (active); in assay [8] it was 10000 nM (active).
On to `CCC(=O)NCCC1CCc2ccc3c(c21)CCO3` (stereo not given), for which the Potency result in assay [1], in assay [2], in [3], in assay [4], in assay [5] and in assay [6] was “inactive” each time. Also, the Potency entry in [7], in assay [8], in [9] and in assay [10] was “inactive” throughout.
As to `COCC(=O)Nc1cc(Sc2ccccc2)ccc1N=C(NC(=O)OC)NC(=O)OC`, the Potency result in assay [1], in [2], in [3], in assay [4], in assay [5] and in assay [6] was “inactive” each time. Also, the Potency entry in assay [7], in assay [8], in assay [9] and in assay [10] was “inactive” throughout.
As for `Cc1ccccc1`, the Potency result in assay [1], in [2], in assay [3], in assay [4], in [5] and in assay [6] was “inactive” throughout. The Potency result in [7], in assay [8], in assay [9] and in assay [10] was “inactive” throughout.
Take `CC(C)(C)C(=O)OCOC(=O)[C@@H]1N2C(=O)[C@@H](N=CN3CCCCCC3)[C@H]2SC1(C)C`: the Potency result in assay [1], in assay [2], in [3], in assay [4], in assay [5] and in assay [6] was “inactive” in each case. Further, the Potency result in assay [7], in assay [8], in [9] and in assay [10] was “inactive” throughout.
Take `CCOC(C)=O`: the Potency result in assay [1], in [2], in [3], in [4], in assay [5] and in assay [6] was “inactive” in each case. The Potency result in assay [7], in assay [8], in assay [9] and in assay [10] was “inactive” in each case.
Consider `CC1=CCC(C(C)(C)O)CC1` (stereo not given), for which the Potency result in assay [1], in assay [2], in [3], in assay [4], in [5] and in assay [6] was “inactive” in each case. Moreover, the Potency result in [7], in assay [8], in [9] and in assay [10] was “inactive” each time.
In the case of `C#CCOc1ccc2c(C)cc(=O)oc2c1`, the Potency result in assay [1], in [2], in assay [3], in assay [4], in [5] and in [6] was “inactive” in each case. Moreover, the Potency result in [7], in assay [8], in assay [9] and in [10] was “inactive” in each case.
Consider `COC(C(=O)C(O)C(C)O)C1Cc2cc3cc(OC4CC(OC5CC(O)C(O)C(C)O5)C(O)C(C)O4)c(C)c(O)c3c(O)c2C(=O)C1OC1CC(OC2CC(OC3CC(C)(O)C(O)C(C)O3)C(O)C(C)O2)C(O)C(C)O1` (stereo not given), for which the Potency in assay [1] is 2130 nM (active); in assay [2], 379 nM (active); in [3], 141 nM (active); in [4], 1510 nM (active); in assay [5], 1510 nM (active); in [6] it was 3010 nM (active). In addition, the Potency in [7] is 100 nM (active); in assay [8] it was 178 nM (active); in assay [9], 1580 nM (active); in assay [10] it was 1350 nM (active).
Take `CCCCCCCC(=O)O`: the Potency entry in assay [1], in assay [2], in assay [3], in assay [4], in [5] and in assay [6] was “inactive” in each case. Besides, the Potency result in assay [7], in assay [8], in [9] and in [10] was “inactive” throughout.
Take `COC(F)(F)C(Cl)Cl`: the Potency entry in [1], in [2], in [3], in [4], in [5] and in assay [6] was “inactive” throughout. Also, the Potency entry in [7], in assay [8], in assay [9] and in [10] was “inactive” throughout.
In the case of `Cc1ccccc1OCC(O)CNCCOc1ccc(C(N)=O)cc1` (stereo not given), the Potency result in [1], in assay [2], in assay [3], in assay [4], in assay [6] and in assay [7] was “inactive” each time. For the same compound, the Potency result in assay [8] and in assay [9] was “inactive” throughout.
`CC1=C(/C=C/C(C)=C/C=C/C(C)=C/C=C/C=C(C)/C=C/C=C(C)/C=C/C2=C(C)CCCC2(C)C)C(C)(C)CCC1`: the Potency entry in [1], in [2], in [3], in assay [4], in assay [5] and in assay [6] was “inactive” in each case. The Potency result in assay [7], in [8], in assay [9] and in assay [10] was “inactive” each time.
With `Cc1cn([C@H]2C[C@H](O)[C@@H](CO)O2)c(=O)[nH]c1=O`, the Potency result in assay [1], in [2], in assay [3], in assay [4], in assay [5] and in assay [6] was “inactive” throughout. Besides, the Potency result in [7], in assay [8], in assay [9] and in assay [10] was “inactive” throughout.
In the case of `CC1(C)C(C=C(Cl)Cl)C1C(=O)OCc1cccc(Oc2ccccc2)c1` (stereo not given), the Potency result in assay [1], in assay [2], in assay [3], in [4], in assay [5] and in [6] was “inactive” each time. Moreover, the Potency result in assay [8], in assay [9] and in assay [10] was “inactive” in each case.
With `CCCCCCC(O)C/C=C/CCCCCCCC(=O)O` (stereo not given), the Potency result in assay [1], in assay [2], in assay [3], in [4], in assay [5] and in assay [6] was “inactive” throughout. Also, the Potency result in [7], in assay [8], in [9] and in [10] was “inactive” throughout.
